High-throughput results: PubChem BioAssay, several laboratories
PfHsp40 yeast: rescue of PfHsp40-mediated yeast toxicity; 340,000 tested, 0.68% active; AID 504582; S. cerevisiae expressing PfHsp40, growth rescue, ATP luminescence; growth rescue, % at 12.5 µM; in the data active means growth rescue above about 28%, passing the limit was not always enough; inconclusive means no clear call, values can overlap the other calls;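 further: yeast W303a lacking pdr1 and pdr3 grown in galactose medium; growth measured after three days at 30 °C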
FadD28 FP inh: M. tuberculosis FadD28 bisubstrate binding inhibition | AID 588549 | FadD28 bisubstrate probe binding, fluorescence polarization | 360,000 tested, 0.22% active | inhibition, % at 12.5 µM; in the data active means inhibition above about 8.5%, passing the limit was not always enough; inconclusive means no clear call, values can overlap the other calls
Yp Topo-I inh: blocks Yersinia pestis topoisomerase I activity; Y. pestis Topo-I cleavage product accumulation, plate reader; 360,000 tested, 0.064% active; activity, % at 10 µM; AID 504884; in the data active means activity above about 50%, passing the limit was not always enough; inconclusive means no clear call, values can overlap the other calls
Mtb betalactam: beta-lactam sensitization of Mtb H37Rv | M. tuberculosis H37Rv growth with meropenem, percent inhibition | inhibition, % at 25 µM | 330,000 tested, 0.27% active | AID 434955; call rule not given here;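 further: growth measured after seven days incubation then overnight dye step; 0% = bacteria only wells and 100% = bacteria with antibiotic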
Rv3671c protease: inhibitors of M. tuberculosis serine protease Rv3671c; inhibition, % at 5.96 µM; 320,000 tested, 0.048% active; AID 2606; in the data active means inhibition above about 38%;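 further: extracellular domain of Rv3671c used as enzyme; 0% = enzyme with DMSO and 100% = no enzyme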
Mtb UGM inh: Mtb UDP-galactopyranose mutase inhibition; 320,000 tested, 0.06% active; purified UGM, fluorescence polarization probe displacement; P9WIQ1; inhibition, % at 10 µM; in the data active means inhibition above about 10%, passing the limit was not always enough; inconclusive means no clear call, values can overlap the other calls
Target sequence (P9WIQ1 whole entry, looked up): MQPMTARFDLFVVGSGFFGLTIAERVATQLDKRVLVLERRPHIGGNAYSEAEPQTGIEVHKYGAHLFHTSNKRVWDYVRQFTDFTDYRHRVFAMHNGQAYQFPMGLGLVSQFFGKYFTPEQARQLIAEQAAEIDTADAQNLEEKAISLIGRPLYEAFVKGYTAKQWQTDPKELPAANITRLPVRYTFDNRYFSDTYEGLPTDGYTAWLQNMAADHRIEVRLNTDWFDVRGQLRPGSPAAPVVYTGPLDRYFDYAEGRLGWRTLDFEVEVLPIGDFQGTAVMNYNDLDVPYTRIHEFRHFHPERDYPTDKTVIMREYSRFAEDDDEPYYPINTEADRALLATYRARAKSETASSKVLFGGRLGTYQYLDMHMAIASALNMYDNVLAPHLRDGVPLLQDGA
The depositor's hits bear a star; u = inconclusive; x = no result shown; ! = a repeat was not active. Compounds with a hit are over-represented: about 0.98% of the library has one in this group of screens.

SMILES | PfHsp40 yeast | FadD28 FP inh | Yp Topo-I inh | Mtb betalactam | Rv3671c protease | Mtb UGM inh
CCN(CC)Cc1cc(Oc2ccc(O)c(CN(CC)CC)c2)ccc1O | x | -2 | x | x | x | x
O=C(N/N=C/c1c[nH]c2ccccc12)c1cc(Br)ccc1O | 1 | 29* | -19 | -4 | 12 | 0
C=CCC[C@H](Cc1ccc(F)cc1)C(=O)OC[C@H](Cc1c[nH]c2ccccc12)NC(=O)[C@@H](CC=C)CC(=O)NCCO | 47* | -6 | 10 | 4 | -3 | -2
Cn1ncc(Cl)c1C(=O)NNC(=O)Nc1cccc2ccccc12 | 0 | 1 | 3 | -1 | x | -1
COc1ccc(CCCNC(=O)C2CCC(=O)N(CC3CCCCC3)C2)cc1 (configuration not stated) | 0 | -1 | 23 | u | -8 | 0
O=C(Nc1cccc(Oc2ccccc2)c1)c1ccc(-n2cncn2)c2ccoc12 | x | -6 | 38 | x | x | x
O=C1c2cccc(Cl)c2C(=O)c2c1cccc2N1CCCC1 | 381* | 0 | 4 | 52 | -18 | -3
O=C(CSc1ccc(-c2ccccn2)nn1)NCc1ccc(F)cc1 | 248* | 0 | 4 | -1 | 6 | 1
CCCn1nc(NC(=O)c2cccs2)c2cc3cc(OC)ccc3nc21 | 68* | -4 | 5 | 71 | -21 | 3
COc1ccc(-c2nc3ccc([N+](=O)[O-])cc3[nH]2)cc1 | 22 | -9 | -18 | 3 | -9 | 0
Cc1ccc(C(=O)NC(=S)NNC(=O)c2ccccc2)cc1 | 39* | 0 | -4 | 97 | 9 | 1
CCc1ccc(NP(=O)(Oc2ccccc2F)Oc2ccccc2F)cc1 | 43* | -5 | 36 | 0 | -4 | -1
CN(C)c1nc(N)nc(CSc2nnnn2-c2ccc(Cl)cc2)n1 | x | -3 | 12 | x | x | x
Cn1c(-c2ccc(C#N)cc2)c(C#Cc2ccccc2)c2ccccc21 | -1 | -3 | -3 | x | x | x
O=C(Nc1ncccc1O)c1cccc(S(=O)(=O)N2CCc3ccccc32)c1 | 66* | -5 | -7 | 10 | 1 | 3
O=C(NC(=S)NCc1nc2ccccc2[nH]1)c1ccc(F)cc1 | 1 | -4 | 3 | 3 | 5 | 0
CN(CCc1ccccc1)C(=O)c1ccc(NC(=O)Cc2ccc(NC(=O)C3CCN(C(=O)CCc4ccccc4)CC3)cc2)cc1 | 1 | -1 | 10 | x | x | x
CC1CCN(c2nc(-c3ccncc3)nc3ccccc23)CC1 | 282* | -3 | 6 | 100 | -1 | 0
COc1cccc(/C=N/NC(=O)c2ccc3nc[nH]c3c2)c1O | 0 | -4 | -7 | -1 | -29 | 0
O=[N+]([O-])c1cc2oc3c(c2c(C=NCc2ccncc2)c1O)CCCC3 | 48* | 2 | -15 | x | x | x
O=C(O)Cn1ccnc1[N+](=O)[O-] | x | -1 | -6 | x | x | x
c1ccc(Nc2nc(-c3ccccn3)cs2)cc1 | 317* | 1 | 2 | 99 | -1 | 0
COc1ccccc1-c1csc(C(C)(NC(C)=O)c2ccccc2)n1 (configuration not stated) | x | -2 | 11 | x | x | x
CCN(CC)c1ccc(/C=N/NC(=O)c2ccc3nc[nH]c3c2)c(O)c1 | -1 | 27* | -16 | -1 | 35 | 2
COc1ccccc1Sc1nc(-c2ccccn2)ncc1OC | 1 | -2 | 14 | 76 | 3 | 1
SMILES | PfHsp40 yeast | FadD28 FP inh | Yp Topo-I inh | Mtb betalactam | Rv3671c protease | Mtb UGM inh
Cc1ccc(NC(=S)c2nc3ccccc3[nH]2)c(C)c1 | 331* | -11 | -6 | 8 | 24 | 2
CCOc1ccccc1/C=N/NC(=O)c1cccc(S(=O)(=O)N(CC)CC)c1 | 0 | 0 | -6 | 1 | 0 | 1
CC/C(=N\NC(=O)c1ccccc1O)c1c(O)n(C2CCCCC2)c(=O)[nH]c1=O | 0 | 15* | 4 | 5 | 16 | -2
CC1=C/C(=N\OS(=O)(=O)c2ccccc2)C(C(C)C)=CC1=O | 46* | 1 | 6 | 88 | -3 | -1
O=C(COC(=O)CCC1CCCC1)Nc1ccccc1Br | 0 | 0 | 24 | -2 | -9 | 5
COc1ccc(NC(=O)CSc2ccc([N+](=O)[O-])cc2)cc1S(=O)(=O)N1CCOCC1 | 0 | 12* | -2 | -4 | 0 | x
CCCCCCCCCCOC(=O)Cn1c(COc2ccccc2)[n+](C)c2ccccc21 | 336* | -36 | -17 | 14 | 3 | 0
Cc1noc(NS(=O)(=O)c2ccc(N/C=C\C(=O)c3cccc4ccccc34)cc2)c1C | -1 | 24* | 30 | 17 | -1 | 0
CC1(C(=O)NS(=O)(=O)c2cccs2)CCN1C(=O)C1(c2ccccc2)CCCC1 (configuration not stated) | x | -3 | 1 | x | x | x
Cc1c(C(=O)NCCSCc2c(F)cccc2Cl)cnn1-c1ccc(Cl)cc1 | 132* | -2 | 28 | 62 | -16 | 2
O=C(COC(=O)COc1cccc(Br)c1)NCc1ccc2c(c1)OCO2 | 1 | -4 | 16 | -5 | -3 | 11*
Nc1nnc(CC(=O)N/N=C/c2cccc([N+](=O)[O-])c2)s1 | 0 | -2 | -5 | -5 | 0 | -2
CCOC1=C2CN(S(=O)(=O)c3ccc(C)cc3)[C@H](c3cccc(Cl)c3)C[C@@H]2N(S(=O)(=O)c2ccccc2[N+](=O)[O-])[C@H](c2ccccc2)C1 | x | -4 | x | x | x | x
COc1ccc(COC[B-](F)(F)F)cc1 | x | -1 | 0 | x | x | x
CCCc1ccc2oc(C(=O)NCCc3nc(C(=O)OCC)cs3)c(C)c2c1 | 40* | -5 | 9 | x | x | x
COc1ccc(-c2ccc3n2Cc2cnnn2-c2ccccc2-3)cc1 | 137* | -3 | 31 | x | x | x
CCCCn1c(OC(=S)N(CC)CC)cc(C)nc1=S | x | -5 | x | x | x | x
CCc1ccc2[nH]c(=O)c(C3C(C#N)=C(N)Oc4c3ccc3cccnc43)cc2c1 (configuration not stated) | 80* | -5 | 7 | 10 | -3 | 0
CCN(CC)c1ccc2cc(S(=O)(=O)c3ccc(C)cc3)c(=O)oc2c1 | -1 | -3 | 19 | 6 | -7 | 30*
Cc1ccc(C(O)c2ncc(-c3ccccc3)[nH]2)c(C)c1 (configuration not stated) | x | -4 | -1 | x | x | x
c1ccc(CC2CCN(Cc3ccccn3)CC2)cc1 | 50* | -2 | 1 | 40 | 3 | 0
COc1cccc(OCc2cc(C(=O)N3CCN(C)C(c4ccccc4)C3)no2)c1 (configuration not stated) | 149* | 0 | 41 | 17 | -5 | -2
O=C(CSc1ccc(-c2ccccn2)nn1)c1ccc([N+](=O)[O-])cc1 | 95* | -1 | 6 | 0 | 12 | 0
CC1(C(=O)NCCc2c[nH]c3ccccc23)CCN1Cc1csc2ccccc12 (configuration not stated) | x | -3 | 4 | x | x | x
CN(C)c1ccc2cc(S(=O)(=O)O)cc(O)c2c1 | 3 | 19* | -17 | x | x | x
Cc1ccccc1-c1cc2nc(Oc3cccc(F)c3)n(C)c(=O)c2s1 | x | -4 | 13 | x | x | x
Cc1cccc(C(=O)NNC(=S)NC(=O)c2ccccc2)c1 | 127* | -2 | 4 | 95 | 10 | 1
